Measurements from the supplement of paper PMC11006884.
About 6,500 targets were measured; listed, in parts, are those with a hit and a random draw of the rest. About 2% of all pairs of compound and target were hits.

compound: COC(=O)C#Cc1ccccc1 [methyl 3-phenylpropiolate]; test: log2 ratio of iodoacetamide-alkyne labeling of the cysteine site, DMSO over compound (competition); higher = stronger covalent engagement of the cysteine by the compound, active = 1 or more; details: 500 µM; treatment time 1 h; system: HEK293T cell lysate
Method in brief: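 Electrophile (500 µM) or vehicle was added to HEK293T lysate (2 mg/mL) for 1 h at ambient temperature before iodoacetamide alkyne labelling (1 h) and click coupling to sCIP-TMT reagents. After pooling, overnight trypsin digestion at 37 °C, streptavidin enrichment and acid elution, peptides were measured by Orbitrap Eclipse LC-MS/MS with FAIMS and quantified in FragPipe. Each cysteine's log2 competition ratio compares mean control-channel with mean compound-channel reporter intensity, control over compound. Data came from duplicate channels across three replicates, excluding cysteines quantified in only one replicate.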

Sequence of UniProt O95347 (O95347 whole entry, looked up): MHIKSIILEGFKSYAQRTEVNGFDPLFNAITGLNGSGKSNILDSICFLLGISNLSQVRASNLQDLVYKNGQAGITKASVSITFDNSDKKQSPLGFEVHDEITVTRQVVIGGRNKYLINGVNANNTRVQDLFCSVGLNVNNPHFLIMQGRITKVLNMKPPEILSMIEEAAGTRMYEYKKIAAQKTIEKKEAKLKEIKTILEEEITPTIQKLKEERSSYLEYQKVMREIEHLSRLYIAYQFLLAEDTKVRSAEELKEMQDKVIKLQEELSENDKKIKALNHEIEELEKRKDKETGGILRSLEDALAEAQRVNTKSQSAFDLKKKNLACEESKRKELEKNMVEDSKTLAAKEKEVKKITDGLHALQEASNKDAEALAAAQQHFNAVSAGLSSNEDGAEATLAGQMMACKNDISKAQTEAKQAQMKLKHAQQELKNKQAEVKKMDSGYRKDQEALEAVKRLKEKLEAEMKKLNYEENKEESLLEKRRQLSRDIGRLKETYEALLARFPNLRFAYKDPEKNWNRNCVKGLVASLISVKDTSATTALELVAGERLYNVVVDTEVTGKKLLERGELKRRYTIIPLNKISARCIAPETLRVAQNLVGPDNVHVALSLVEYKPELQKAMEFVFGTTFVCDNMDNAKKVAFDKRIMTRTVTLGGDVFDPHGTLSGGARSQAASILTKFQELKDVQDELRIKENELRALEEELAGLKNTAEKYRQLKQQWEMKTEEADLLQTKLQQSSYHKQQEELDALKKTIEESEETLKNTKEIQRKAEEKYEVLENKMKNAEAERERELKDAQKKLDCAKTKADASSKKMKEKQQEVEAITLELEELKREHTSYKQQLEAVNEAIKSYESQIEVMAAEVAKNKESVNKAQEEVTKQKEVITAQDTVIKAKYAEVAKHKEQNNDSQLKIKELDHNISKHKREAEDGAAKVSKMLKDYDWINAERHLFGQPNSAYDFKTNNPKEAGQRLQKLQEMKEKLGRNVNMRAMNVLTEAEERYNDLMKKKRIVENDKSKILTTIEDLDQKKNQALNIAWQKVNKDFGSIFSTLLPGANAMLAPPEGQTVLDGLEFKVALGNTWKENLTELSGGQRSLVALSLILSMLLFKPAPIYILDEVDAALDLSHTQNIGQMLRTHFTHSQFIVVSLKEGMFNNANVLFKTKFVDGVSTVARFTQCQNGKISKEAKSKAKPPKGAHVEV
Sequence of UniProt P21964 (P21964 whole entry, looked up): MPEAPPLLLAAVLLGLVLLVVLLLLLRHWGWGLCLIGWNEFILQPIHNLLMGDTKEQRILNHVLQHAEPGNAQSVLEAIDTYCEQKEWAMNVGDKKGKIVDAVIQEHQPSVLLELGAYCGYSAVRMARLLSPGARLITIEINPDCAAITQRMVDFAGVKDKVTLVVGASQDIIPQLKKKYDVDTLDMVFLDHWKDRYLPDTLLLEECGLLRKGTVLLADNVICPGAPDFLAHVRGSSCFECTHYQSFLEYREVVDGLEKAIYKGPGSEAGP
Sequence of UniProt P08238 (P08238 whole entry, looked up): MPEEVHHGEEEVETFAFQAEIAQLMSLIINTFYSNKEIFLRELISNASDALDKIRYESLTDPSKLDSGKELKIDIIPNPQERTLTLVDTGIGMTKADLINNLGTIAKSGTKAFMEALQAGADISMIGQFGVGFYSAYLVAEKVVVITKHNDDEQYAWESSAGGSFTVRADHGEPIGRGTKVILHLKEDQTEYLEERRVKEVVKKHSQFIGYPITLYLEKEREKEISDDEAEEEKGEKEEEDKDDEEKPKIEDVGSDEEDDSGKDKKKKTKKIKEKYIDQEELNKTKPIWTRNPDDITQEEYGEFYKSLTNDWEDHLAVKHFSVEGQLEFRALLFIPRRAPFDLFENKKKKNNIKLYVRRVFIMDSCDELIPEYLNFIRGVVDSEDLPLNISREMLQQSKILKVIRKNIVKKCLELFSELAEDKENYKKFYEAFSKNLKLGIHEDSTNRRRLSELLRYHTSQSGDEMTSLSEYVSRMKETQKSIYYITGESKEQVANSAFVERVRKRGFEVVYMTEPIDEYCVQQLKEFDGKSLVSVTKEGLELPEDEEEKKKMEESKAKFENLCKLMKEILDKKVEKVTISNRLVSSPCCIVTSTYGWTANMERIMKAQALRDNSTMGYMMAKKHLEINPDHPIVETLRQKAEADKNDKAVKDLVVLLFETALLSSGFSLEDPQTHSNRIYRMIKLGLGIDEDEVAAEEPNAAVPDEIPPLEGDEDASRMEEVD
Sequence of UniProt P46060 (P46060 whole entry, looked up): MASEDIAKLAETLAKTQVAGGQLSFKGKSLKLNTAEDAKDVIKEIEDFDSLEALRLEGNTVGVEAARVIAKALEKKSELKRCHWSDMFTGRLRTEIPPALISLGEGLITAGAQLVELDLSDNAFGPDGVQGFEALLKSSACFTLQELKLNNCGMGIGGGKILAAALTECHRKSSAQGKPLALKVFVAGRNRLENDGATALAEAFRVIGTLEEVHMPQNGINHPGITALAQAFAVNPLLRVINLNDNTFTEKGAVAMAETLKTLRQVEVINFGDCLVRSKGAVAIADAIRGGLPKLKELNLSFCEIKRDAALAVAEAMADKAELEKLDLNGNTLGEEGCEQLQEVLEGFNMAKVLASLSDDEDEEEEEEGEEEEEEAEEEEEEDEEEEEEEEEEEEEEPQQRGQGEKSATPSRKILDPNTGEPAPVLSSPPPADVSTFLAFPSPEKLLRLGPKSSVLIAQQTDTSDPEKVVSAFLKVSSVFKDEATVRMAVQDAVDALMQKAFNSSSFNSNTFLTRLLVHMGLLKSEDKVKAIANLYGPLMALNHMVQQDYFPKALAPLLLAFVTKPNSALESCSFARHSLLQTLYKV
Sequence of UniProt P43246 (P43246 whole entry, looked up): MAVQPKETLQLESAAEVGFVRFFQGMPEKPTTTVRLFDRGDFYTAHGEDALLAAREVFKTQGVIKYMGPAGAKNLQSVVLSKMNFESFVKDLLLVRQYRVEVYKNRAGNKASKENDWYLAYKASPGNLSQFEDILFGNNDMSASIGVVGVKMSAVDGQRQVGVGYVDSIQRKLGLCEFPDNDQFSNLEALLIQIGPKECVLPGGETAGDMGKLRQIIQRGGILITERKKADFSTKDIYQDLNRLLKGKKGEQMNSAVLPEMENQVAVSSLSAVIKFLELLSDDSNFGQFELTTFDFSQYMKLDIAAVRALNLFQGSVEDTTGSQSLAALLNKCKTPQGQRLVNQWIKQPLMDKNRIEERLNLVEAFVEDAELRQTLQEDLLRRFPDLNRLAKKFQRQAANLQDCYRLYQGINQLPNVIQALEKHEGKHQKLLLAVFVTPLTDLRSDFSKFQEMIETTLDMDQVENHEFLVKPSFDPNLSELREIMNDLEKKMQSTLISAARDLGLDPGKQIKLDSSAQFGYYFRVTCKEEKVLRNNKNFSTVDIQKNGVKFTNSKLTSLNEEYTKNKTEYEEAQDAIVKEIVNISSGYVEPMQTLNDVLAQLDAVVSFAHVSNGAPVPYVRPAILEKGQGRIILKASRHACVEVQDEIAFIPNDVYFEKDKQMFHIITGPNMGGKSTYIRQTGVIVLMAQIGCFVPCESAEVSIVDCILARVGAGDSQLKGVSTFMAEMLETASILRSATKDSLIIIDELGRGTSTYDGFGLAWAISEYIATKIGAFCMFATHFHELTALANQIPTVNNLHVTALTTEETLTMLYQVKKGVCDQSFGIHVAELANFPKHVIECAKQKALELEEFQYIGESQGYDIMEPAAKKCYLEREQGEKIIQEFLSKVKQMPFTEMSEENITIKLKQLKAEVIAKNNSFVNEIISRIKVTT
Sequence of UniProt P28340 (P28340 whole entry, looked up): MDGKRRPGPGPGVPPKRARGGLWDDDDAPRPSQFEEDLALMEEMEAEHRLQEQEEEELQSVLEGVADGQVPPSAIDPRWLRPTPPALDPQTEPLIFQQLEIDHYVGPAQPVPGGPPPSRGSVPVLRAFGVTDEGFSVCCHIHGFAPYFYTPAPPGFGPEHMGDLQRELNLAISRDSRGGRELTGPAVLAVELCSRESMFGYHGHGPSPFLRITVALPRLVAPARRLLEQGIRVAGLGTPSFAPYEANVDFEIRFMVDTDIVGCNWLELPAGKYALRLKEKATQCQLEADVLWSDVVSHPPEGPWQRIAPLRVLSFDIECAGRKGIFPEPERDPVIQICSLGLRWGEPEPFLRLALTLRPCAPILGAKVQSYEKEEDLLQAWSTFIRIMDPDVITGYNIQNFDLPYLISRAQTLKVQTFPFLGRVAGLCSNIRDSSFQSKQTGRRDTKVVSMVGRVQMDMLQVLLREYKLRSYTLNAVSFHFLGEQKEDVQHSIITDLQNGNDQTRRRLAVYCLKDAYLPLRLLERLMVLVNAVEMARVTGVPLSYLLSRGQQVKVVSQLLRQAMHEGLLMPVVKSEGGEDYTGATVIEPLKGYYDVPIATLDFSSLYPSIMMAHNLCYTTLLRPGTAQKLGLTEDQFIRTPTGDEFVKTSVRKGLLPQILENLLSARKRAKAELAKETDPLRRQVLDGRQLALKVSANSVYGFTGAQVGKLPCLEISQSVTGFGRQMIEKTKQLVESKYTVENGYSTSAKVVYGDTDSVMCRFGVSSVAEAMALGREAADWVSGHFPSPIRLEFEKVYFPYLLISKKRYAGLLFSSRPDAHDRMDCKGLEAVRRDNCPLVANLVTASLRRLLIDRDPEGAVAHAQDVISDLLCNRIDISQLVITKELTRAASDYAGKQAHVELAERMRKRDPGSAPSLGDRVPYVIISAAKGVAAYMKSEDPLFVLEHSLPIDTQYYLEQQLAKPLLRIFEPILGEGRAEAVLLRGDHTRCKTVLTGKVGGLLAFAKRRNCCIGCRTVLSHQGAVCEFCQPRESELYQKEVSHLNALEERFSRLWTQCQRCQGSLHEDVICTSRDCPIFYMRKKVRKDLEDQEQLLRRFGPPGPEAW

Row | Target | log2 ratio of iodoacetamide-alkyne labeling
1 | BCR C395 (UniProt P11274) | 1.17 (active)
2 | G6PD C385 (UniProt P11413) | 0.327 (inactive)
3 | APEX1 C93 (UniProt P27695) | 0.0645 (inactive)
4 | RPS5 C66 (UniProt P46782) | 2.5 (active)
5 | MAT2A C104 (UniProt P31153) | 0.274 (inactive)
6 | IDH2 C154 (UniProt P48735) | 0.393 (inactive)
7 | TTK C284 (UniProt P33981) | 0.53 (inactive)
8 | FBL C268 (UniProt P22087) | 0.27 (inactive)
9 | UniProt P49840_C398 | 0.241 (inactive)
10 | EIF2S3 C105 (UniProt P41091) | 0.341 (inactive)
11 | FLNA C2107 (UniProt P21333) | 0.12 (inactive)
12 | PML C338 (UniProt P29590) | 0.413 (inactive)
13 | PRKAR2A C128 (UniProt P13861) | 0.00919 (inactive)
14 | PFKL C170 (UniProt P17858) | 0.343 (inactive)
15 | ATP1A1 C428 (UniProt P05023) | 0.234 (inactive)
16 | COMT C241 (UniProt P21964) | 0.194 (inactive)
17 | DNMT1 C1226 (UniProt P26358) | -0.0963 (inactive)
18 | PPP2R1A C294 (UniProt P30153) | 0.323 (inactive)
19 | CRKL C249 (UniProt P46109) | 1.61 (active)

Row | Target | log2 ratio of iodoacetamide-alkyne labeling
20 | POLD1 C837 (UniProt P28340) | 1.16 (active)
21 | TCP1 C218 (UniProt P17987) | 0.0267 (inactive)
22 | HCFC1 C1895 (UniProt P51610) | 1.09 (active)
23 | RANBP2 C581 (UniProt P49792) | 0.41 (inactive)
24 | MSH2 C333 (UniProt P43246) | 1.16 (active)
25 | VDAC2 C8 (UniProt P45880) | 0.376 (inactive)
26 | FLNA C1453 (UniProt P21333) | 0.357 (inactive)
27 | HNRNPA3 C196 (UniProt P51991) | -0.0216 (inactive)
28 | HSP90AB1 C521 (UniProt P08238) | 0.298 (inactive)
29 | EEF2 C812 (UniProt P13639) | 0.148 (inactive)
30 | RANGAP1 C303 (UniProt P46060) | 0.47 (inactive)
31 | SMC2 C326 (UniProt O95347) | 0.547 (inactive)
32 | APC C1387 (UniProt P25054) | 0.256 (inactive)
33 | CCT4 C252 (UniProt P50991) | -0.0169 (inactive)
34 | UniProt P26639_C107 | 0.12 (inactive)
35 | CARS C27 (UniProt P49589) | 0.454 (inactive)
36 | RNH1 C85 (UniProt P13489) | 0.0022 (inactive)
37 | RANBP2 C82 (UniProt P49792) | 0.564 (inactive)
